Out of some 16,000 compounds screened, about 5,700 (36%) were called active. About 24% were inconclusive and are not listed. The list shows a part of the results. Unmarked numbers belong to inactive results. Calls come from the whole dose curve; as a rule, active = well fitted curve in the direction sought with a large enough effect; inconclusive = small, poorly fitted or top-dose-only effect, or effect the other way; inactive = no such curve, though single readings can be large or run the other way. Peptide text beside a SMILES is read from it.
These molecules were tested against Cytochrome P450 1A2 (Homo sapiens) (UniProt P05177) (assay: Cytochrome panel assay with activity outcomes). Conditions: recombinant CYP, pro-luciferin dealkylation, luminescence, p450-cyp1a2; series mostly up to 57.1 µM.
Sequence of Cytochrome P450 1A2 (Homo sapiens) (P05177 whole entry, looked up): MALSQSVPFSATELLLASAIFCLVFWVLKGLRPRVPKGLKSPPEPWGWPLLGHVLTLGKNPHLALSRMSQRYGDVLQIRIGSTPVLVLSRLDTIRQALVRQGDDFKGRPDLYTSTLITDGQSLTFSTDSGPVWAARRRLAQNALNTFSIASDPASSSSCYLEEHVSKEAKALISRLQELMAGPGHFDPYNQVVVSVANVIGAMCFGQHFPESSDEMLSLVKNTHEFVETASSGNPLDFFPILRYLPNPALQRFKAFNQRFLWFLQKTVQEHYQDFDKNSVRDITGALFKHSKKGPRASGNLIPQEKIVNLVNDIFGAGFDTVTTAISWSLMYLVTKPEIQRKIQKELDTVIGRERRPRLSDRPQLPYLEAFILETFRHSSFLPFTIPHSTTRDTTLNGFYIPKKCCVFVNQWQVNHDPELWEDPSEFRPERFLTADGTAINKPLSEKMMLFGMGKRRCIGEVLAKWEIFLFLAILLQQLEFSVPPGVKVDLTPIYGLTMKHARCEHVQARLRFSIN
In the case of `Cc1ccc(S(=O)(=O)N2CCC(C(=O)NCCCOC(C)C)CC2)cc1`, the AC50 is reported as “inactive”.
`CCCCN1C(=O)C(NC(=O)C2CC2)(C(F)(F)F)C2=C1CC(C)(C)CC2=O` (configuration not stated) was tested, and the AC50 was “inactive”.
With `COc1ccc(/C=N/n2cnc3c([nH]c4ccc(Br)cc43)c2=O)cc1CN1CCOCC1` the AC50 was 12600 nM (active).
In the case of `COc1ccccc1-c1nc(NCc2cnc(C)cn2)c2ccccc2n1`, the AC50 is reported as 5010 nM (active).
With `c1ccc(N2CCN(CCCOc3ccc4c(c3)OCO4)CC2)cc1` the AC50 was 12600 nM (active).
For `CCCCCCCCCCCCCCCC(=O)NC[C@@H](COP(=O)([O-])OCC[N+](C)(C)C)OCC`, the AC50 was “inactive”.
For `CCOC(=O)CSC1=C(C#N)C(c2sccc2C)C(C(C)=O)=C(C)N1` (configuration not stated), the AC50 was 1580 nM (active).
In the case of `O=C1c2ccccc2C2=Nc3ccccc3SC(c3ccccc3F)C12` (configuration not stated), the AC50 is reported as 1410 nM (active).
For `CC(=O)CC(=O)[C@@]1(O)CC[C@@H]2[C@@H]3C=C(C)C4=CC(=O)CC[C@@H]4[C@H]3CC[C@]21C`, the AC50 was “inactive”.
In the case of `Cc1cc(C)cc(N(C(=O)c2ccccn2)C(C(=O)NC2CCCCC2)c2cccs2)c1` (configuration not stated), the AC50 is reported as “inactive”.
For `O=C(OC1CCN(c2ncc(C(F)(F)F)cc2Cl)CC1)c1ccccc1`, the AC50 was “inactive”.
In the case of `CN1CC(c2ccccn2)C2(SC(=S)N(Cc3ccccc3)C2=O)C12C(=O)Nc1ccccc12` (configuration not stated), the AC50 is reported as 17800 nM (active).
For `CCN(CC)C(=O)c1cc2cc([N+](=O)[O-])ccc2s1`, the AC50 was 2000 nM (active).
In the case of `COC(=O)c1[nH]c(C)c(/C(O)=C2\C(=O)C(=O)N(CCN(C)C)C2c2cccs2)c1C` (configuration not stated), the AC50 is reported as “inactive”.
`CO[C@H]1COC(=O)C/C=C\[C@H](C)COC(=O)[C@@H](C)NC(=O)C/C=C\[C@@H]1C` was tested, and the activity, negative = inhibition was -2.38% [at 11.4 µM].
For `Cc1ccc(C(=O)NC(=S)Nc2cccc3nsnc23)cc1`, the AC50 was “inactive”.
Work on `CC(C)C12CC[C@@]3(CC[C@H]4[C@@](C)(CCC[C@]4(C)C(=O)O)[C@@H]3C1)[C@@H](CN)C2` yielded an activity, negative = inhibition of -4.02% [at 11.4 µM].
With `S=C(NCCSCc1c(Cl)cccc1Cl)Nc1ccccc1` the AC50 was 1410 nM (active).
For `CC(C)c1cccc2nc3c(c(C(C)(C)C)c12)Cn1c-3cccc1=O`, the AC50 was 12600 nM (active).
For `O=C(CCCCCn1c(=S)[nH]c2cc3c(cc2c1=O)OCO3)N1CCN(C2CCCCC2)CC1`, the AC50 was “inactive”.
In the case of `CC(CCC(=O)O)(c1cc(Br)c(O)c(Br)c1)c1cc(Br)c(O)c(Br)c1`, the activity, negative = inhibition is reported as -17.9% [at 2.29 µM].
With `Cc1nc(NC(=O)c2ccccc2)sc1-c1csc(Nc2cccc(F)c2)n1` the AC50 was 11200 nM (active).
For `CCCCOc1ccccc1C1CC(=O)NC2=C1C(=O)CCC2` (configuration not stated), the AC50 was “inactive”.
In the case of `O=C(NCc1ccco1)c1nc2c(nnn2Cc2cccc(Cl)c2)c(=O)[nH]1`, the AC50 is reported as “inactive”.
In the case of `O=C(/C=C/c1cc2c(cc1Br)OCO2)NCc1ccc(Cl)cc1`, the AC50 is reported as 1580 nM (active).
`Cc1nc(SCC(=O)Nc2ccc3c(c2)OCCO3)c2oc3ccccc3c2n1` was tested, and the AC50 was 1000 nM (active).
With `CC(C)=CCC/C(C)=C/CO/N=C1/C[C@@H](O)[C@@H](O)[C@@H]2[C@@H]3C(=O)N(Cc4ccccc4)C(=O)[C@H]3CC[C@@H]12` the activity, negative = inhibition was 4.86% [at 11.4 µM].
For `CC1CN(C(=O)CN2C(=O)NC3(CCCCCC3)C2=O)CC(C)O1` (configuration not stated), the AC50 was “inactive”.
For `COc1[nH]c2ccc(F)cc2c1C(=O)OCC1CCN(CCNS(C)(=O)=O)CC1`, the AC50 was “inactive”.
With `Cc1ccc(S(=O)(=O)c2c(C)nn(C(C)(C)C)c2OC(=O)c2cccs2)cc1` the AC50 was “inactive”.
In the case of `CSc1nc(C)c2c(n1)N(c1ccc(C(F)(F)F)cc1)CC2`, the AC50 is reported as 316 nM (active).
For `Cn1cccc1C(=O)N1CCC[C@@]2(CCN(Cc3cc(C(F)(F)F)cc(C(F)(F)F)c3)C2)C1`, the AC50 was “inactive”.
For `O=C(Nc1cccc(-c2cnc3ccccc3n2)c1)c1ccc(Cl)cc1`, the AC50 was 1120 nM (active).
For `c1ccc(C(CCN2CC3CCC(CC3)C2)c2ccccc2)cc1`, the activity, negative = inhibition was 9.33% [at 11.4 µM].
With `CCOC(=O)c1cc(NC(=O)c2ccc(OC)cc2)c(=O)oc1-c1ccccc1` the AC50 was “inactive”.
With `O=C(c1csnn1)N1CCC2(CCCN(c3ccc(-c4ccccc4)cc3)C2)CC1` the AC50 was “inactive”.
With `O=C(c1ccco1)N1CCC[C@@]2(CCN(Cc3nccs3)C2)C1` the AC50 was “inactive”.
`Cc1cc(OCCn2cc(/C(N)=N/O)c3ccccc32)ccc1Cl` was tested, and the AC50 was 2000 nM (active).
For `N=c1ccn2c(n1)O[C@H]1[C@@H](OP(=O)(O)O)[C@H](CO)O[C@H]12`, the activity, negative = inhibition was -3.14% [at 2.29 µM].
`COc1ccc(/C=N/NC(=S)NC2CCS(=O)(=O)C2)cc1OC` (configuration not stated) was tested, and the AC50 was 6310 nM (active).
In the case of `COC(=O)COc1cccc(NC(=O)c2ccc(C)cc2)c1`, the AC50 is reported as 7940 nM (active).
With `C[C@H](O)C(=O)Nc1c(I)c(C(=O)NC(CO)CO)c(I)c(C(=O)NC(CO)CO)c1I` the AC50 was “inactive”.
`CCOc1nnc(C)c2c(C)n(-c3ccc(Cl)cc3)nc12` was tested, and the AC50 was 10000 nM (active).
In the case of `COc1ccc([C@@H]2CC(=O)c3c(O)cc(O[C@H]4O[C@@H](CO[C@H]5O[C@@H](C)[C@@H](O)[C@@H](O)[C@@H]5O)[C@@H](O)[C@@H](O)[C@@H]4O)cc3O2)cc1O`, the activity, negative = inhibition is reported as -0.0093% [at 25.6 µM].
Molecule `CN(C)CCCCN1CCc2c(n(C)c3ccccc23)C1=O` has an activity, negative = inhibition of -14.1% [at 2.29 µM].
For `Cc1noc(NS(=O)(=O)c2ccc(N/C=C/C(=O)c3ccc4c(c3)OCO4)cc2)c1C`, the AC50 was 12600 nM (active).
For `Cc1nc([N+](=O)[O-])c(N2CCN(C)CC2)n1Cc1ccccc1`, the AC50 was “inactive”.
For `N/C(CC(=O)Nc1cc(C(F)(F)F)ccc1Cl)=N\O`, the AC50 was 1580 nM (active).
For `CC1(C)C2([N+](=O)[O-])CN3CC1([N+](=O)[O-])CN(C2)C31CCCC1`, the AC50 was “inactive”.
`Cc1c2cccc(Sc3ccccc3)c2c2c3c(cccc13)[S+](c1ccccc1)C2` (configuration not stated) showed an activity, negative = inhibition of -17.3% [at 2.29 µM].
With `COc1ccc(C(=O)NC(=S)NC(C)(C)C)cc1Br` the AC50 was 562 nM (active).
With `Cc1ccccc1CNc1ncnc2c1ncn2[C@@H]1O[C@@H](CO)[C@H](O)[C@@H]1O` the AC50 was “inactive”.
With `Clc1ccc(CSc2nccn2Cc2ccccc2)cc1` the AC50 was 25100 nM (active).
With `COC(=O)C(CC(C)C)NC(=O)C(N)Cc1ccccc1` (stereo not drawn) (H-Phe-Leu-OMe; configuration not given here) the AC50 was “inactive”.
`O=C(N/N=C/c1ccccn1)c1ccc(Br)o1` was tested, and the AC50 was 6310 nM (active).
`Cc1ccccc1-c1nc(NCc2cccnc2)c2ccccc2n1` was tested, and the AC50 was 501 nM (active).
With `OC1CC2CC[C@H](C1)N2CCCN1c2ccccc2Sc2ccc(Cl)cc21` (some centres not stated) the activity, negative = inhibition was -12.5% [at 11.4 µM].
For `Cc1cc(Cc2c(C)c(C)c(Cc3cc(C)cc(C(C)(C)C)c3O)c(C)c2C)c(O)c(C(C)(C)C)c1`, the activity, negative = inhibition was 4.96% [at 2.29 µM].
For `CCC1NC(=S)N(C2CCCCC2)C1=O` (configuration not stated), the AC50 was “inactive”.
`FC(F)(F)c1ccccc1-c1nc(NCc2cccnc2)c2ccccc2n1` was tested, and the AC50 was 2000 nM (active).
`O=C(CNC(=O)c1ccco1)OCc1c(F)cccc1Cl` was tested, and the AC50 was 25100 nM (active).
For `COc1cc(C(=O)Nc2ccc(-c3nnc(-c4ccco4)o3)cc2)cc(OC)c1OC`, the AC50 was “inactive”.
`C/C(=N/O)c1ccc2cc(Br)c3ccccc3c2c1` was tested, and the activity, negative = inhibition was -13.6% [at 2.29 µM].
For `NS(=O)(=O)c1ccc(N=Nc2c(O)c(C(=O)O)cc3ccccc23)cc1`, the activity, negative = inhibition was -20.8% [at 11.4 µM].
For `Oc1oc(-c2ccccc2)nc1C=Nc1ccccc1`, the AC50 was 316 nM (active).
For `C=C1CCO[C@@]2([C@H](O)[C@@](C)(O)CO)NC(=O)[C@]1(O)NC2=O`, the activity, negative = inhibition was -3.99% [at 2.29 µM].
In the case of `CN(c1ccc(C(=O)NC2CC3CCC2C3)cc1)S(C)(=O)=O` (configuration not stated), the AC50 is reported as “inactive”.
With `COc1ccc2c3c([nH]c2c1)[C@H]1C[C@@H]2[C@@H](C[C@@H](O)[C@H](OC)[C@H]2C(=O)O)CN1CC3` the activity, negative = inhibition was -1.02% [at 11.4 µM].
With `Cc1cc(Cc2cc(Cc3cc(C)cc(C(C)(C)C)c3O)c(C)cc2C)c(O)c(C(C)(C)C)c1` the activity, negative = inhibition was -17.1% [at 2.29 µM].
With `CN1CCN(C2=Cc3ccccc3Oc3ccc(Cl)cc32)CC1` the AC50 was 20000 nM (active).
`Cn1cc([N+](=O)[O-])c(C(=O)Nc2cc(Oc3cccnc3)cc([N+](=O)[O-])c2)n1` was tested, and the AC50 was 11200 nM (active).
`COCC(=O)N1CCC[C@@]2(CCN(C(=O)Nc3cccc(F)c3)C2)C1` was tested, and the AC50 was “inactive”.
With `O=C(COc1ccc(Cl)cc1Cl)N/N=C/CCc1ccccc1` the AC50 was 1000 nM (active).
`O=C(CCc1nc(-c2ccccc2)c(-c2ccccc2)o1)OCc1ccc(Cl)cc1` was tested, and the AC50 was 14100 nM (active).
In the case of `CC(C)NC(=O)N1CC[C@@]2(CCCN(S(C)(=O)=O)C2)C1`, the AC50 is reported as “inactive”.
With `Clc1ccccc1-c1nc(N/N=C/c2cccnc2)c2ccccc2n1` the AC50 was 141 nM (active).
With `NC(N)=NC(=O)Cc1c(Cl)cccc1Cl` the AC50 was “inactive”.
With `O=C(Nc1cccc(F)c1)N1CCCC2(CCN(C(=O)c3cnccn3)CC2)C1` the AC50 was “inactive”.
With `CCOC(=O)c1ccc(NC(=O)CC2NCCNC2=O)cc1` (configuration not stated) the AC50 was “inactive”.
For `O=C(O)CCCCCCCC(=O)O`, the AC50 was “inactive”.
In the case of `Cc1ccc(C(=O)Nc2cccc(-c3cnc4ccccc4n3)c2)cc1`, the AC50 is reported as 891 nM (active).
For `C(=N/Nc1nnc2c(n1)[nH]c1ccccc12)/c1cccnc1`, the AC50 was 631 nM (active).
For `COc1ccc2c(c1)c(=O)oc1c(C)c(OCC(=O)N3CCc4ccccc4C3)ccc12`, the AC50 was 2000 nM (active).
With `O=C(O)c1cc(=O)cc(C(=O)O)[nH]1` the AC50 was “inactive”.
In the case of `Clc1ccccc1-c1nc(NCc2cccnc2)c2ccccc2n1`, the AC50 is reported as 631 nM (active).
For `CCOC(=O)c1cc(CC)sc1NC(=O)c1cc(OCC)c(OCC)c(OCC)c1`, the AC50 was “inactive”.
In the case of `COC(=O)Cn1c(=N)n(CCN2CCCCC2)c2ccccc21`, the AC50 is reported as “inactive”.
For `CCCCn1c(SC(C)C(N)=O)nc2cc(C(=O)OC)ccc2c1=O` (configuration not stated), the AC50 was 1780 nM (active).
For `C[C@@H](/C=C\c1cccc(Oc2ccc(F)cc2)c1)N(O)C(N)=O`, the AC50 was 158 nM (active).
`COc1ccc(-n2c(SC)nc(O)c(Cc3ccccc3)c2=O)cc1` was tested, and the AC50 was “inactive”.
With `CCOC(=O)CSC1=C(C#N)C(C)C2=C(CCCC2=O)N1` (configuration not stated) the AC50 was 2510 nM (active).
With `CN1CC(c2ccccc2)C2(COc3ccccc3C2=O)C12C(=O)Nc1ccccc12` (configuration not stated) the AC50 was “inactive”.

From PubChem BioAssay AID1851 (National Center for Advancing Translational Sciences (NCATS), 2009)
% is set by controls: 0 for no effect and ±100 for the full control effect.
